Columns and labels:
Assay in all cases: PBM binding z-score (relative to random genomic background probes); higher = stronger binding; sequences stand for … in GC…GCGATTGACAGCGTAGAATGAAGG
[1] = tested on: FXR:RXRa (NR concentration 270 nM, RXRa partner concentration 90 nM)
Outline: (§1)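 Ligand-free nuclear receptor dimers were applied to custom Agilent 4×180K protein-binding microarrays whose double-stranded probes carried direct-repeat seeds, single-nucleotide variants, half-site ablations and random human genomic background sequences in 34-nt variable regions. Incubation lasted 1 h. Binding z-scores were computed against the random background probes from regression-normalized fluorescence.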

[2] = tested on: LXRa:RXRa (NR concentration 270 nM, RXRa partner concentration 90 nM)
Outline: as §1

[3] = tested on: LXRa homodimer (NR concentration 270 nM)
Outline: as §1

[4] = tested on: LXRb:RXRa (NR concentration 270 nM, RXRa partner concentration 90 nM)
Outline: as §1

[5] = tested on: LXRb homodimer (NR concentration 270 nM)
Outline: as §1

[6] = tested on: PPARa:RXRa (NR concentration 270 nM, RXRa partner concentration 90 nM)
Outline: as §1

[7] = tested on: PPARg:RXRa (NR concentration 180 nM, RXRa partner concentration 90 nM)
Outline: as §1

[8] = tested on: PPARg:RXRa 270nM:90nM, anti-RXR (NR concentration 270 nM, RXRa partner concentration 90 nM)
Outline: as §1

[9] = tested on: PPARg:RXRa 30nM:10nM, anti-RXR (NR concentration 30 nM, RXRa partner concentration 10 nM)
Outline: as §1

[10] = tested on: PPARg:RXRa 90nM:30nM, anti-RXR (NR concentration 90 nM, RXRa partner concentration 30 nM)
Outline: as §1

[11] = tested on: PPARg:RXRa DBDmut IVT, anti-RXR (DBD mutation: RXRa K156A/R161A, NR concentration 270 nM, RXRa partner concentration 90 nM)
Outline: as §1

[12] = tested on: PPARg:RXRa IVT, anti-PPARg (NR concentration 270 nM, RXRa partner concentration 90 nM)
Outline: as §1

[13] = tested on: PPARg DBDmut:RXRa IVT, anti-PPARg (DBD mutation: PPARg1 K132A/R137A, NR concentration 270 nM, RXRa partner concentration 90 nM)
Outline: as §1

[14] = tested on: PPARg DBDmut IVT, anti-PPARg (DBD mutation: PPARg1 K132A/R137A, NR concentration 270 nM)
Outline: as §1

[15] = tested on: PPARg homodimer (NR concentration 180 nM)
Outline: as §1

[16] = tested on: PXR:RXRa (NR concentration 270 nM, RXRa partner concentration 90 nM)
Outline: as §1

[17] = tested on: PXR homodimer (NR concentration 270 nM)
Outline: as §1

[18] = tested on: RARa:RXR (NR concentration 270 nM, RXRa partner concentration 90 nM)
Outline: as §1

[19] = tested on: RARa homodimer (NR concentration 270 nM)
Outline: as §1

[20] = tested on: RARb:RXRa (NR concentration 270 nM, RXRa partner concentration 90 nM)
Outline: as §1

Sequence | PBM binding z-score [1] | PBM binding z-score [2] | PBM binding z-score [3] | PBM binding z-score [4] | PBM binding z-score [5] | PBM binding z-score [6] | PBM binding z-score [7] | PBM binding z-score [8] | PBM binding z-score [9] | PBM binding z-score [10] | PBM binding z-score [11] | PBM binding z-score [12] | PBM binding z-score [13] | PBM binding z-score [14] | PBM binding z-score [15] | PBM binding z-score [16] | PBM binding z-score [17] | PBM binding z-score [18] | PBM binding z-score [19] | PBM binding z-score [20]
TCACCAAGGTGAGCTGAGGTCGTTGATCCAACTC | 1.24 | 0.999 | -0.747 | 0.743 | -1.63 | 1.6 | 0.00194 | 1.01 | 0.915 | 0.958 | 1.73 | 1.53 | -0.807 | -0.69 | 0.0757 | 5.13 | -0.0817 | 2.65 | -0.943 | 1.61
ATCTCTAGGTAAAGATAGTTCAGTGGATGCAAAT | 0.0236 | 4.13 | 0.642 | 0.57 | 0.439 | 0.29 | 0.474 | 0.242 | 0.139 | 0.257 | 1.85 | 1.54 | 0.905 | 0.158 | 0.189 | 0.971 | 0.373 | 0.0212 | 1.18 | 0.718
CGTTAAAGTTCAAGGTAACGTAACAGAAAGCAGC | 6.06 | 5.3 | 2.94 | 3.2 | 1.15 | 4.56 | 3.3 | 4.01 | 1.81 | 3.27 | 0.894 | 2.08 | 0.767 | 0.8 | 1.94 | 3.79 | 2.16 | 2.94 | 2.05 | 4.96
TAGCCTAGGTCAGATCGGGCCAGTATGCGCTATA | 2.71 | 1.19 | -0.503 | 0.727 | -0.424 | 1.73 | 0.328 | 0.593 | -0.423 | 0.0994 | 0.347 | 1.3 | -0.699 | -0.549 | -0.654 | 0.891 | -0.704 | 0.898 | -0.754 | 3.16
AATACAGCGTCATCGTAGGCCAGAGTACGCACAG | -0.326 | -0.432 | -0.689 | -0.757 | -0.269 | -0.355 | 0.716 | -0.141 | -0.189 | -0.519 | -0.562 | 0.0727 | 0.418 | -0.309 | -0.333 | -0.367 | -0.167 | -0.0509 | -0.571 | -0.182
GATACAGGGTCAGCTAGAGGCCAGCGTATGGAAA | 4.35 | 2.75 | -0.301 | 2.11 | -1.03 | 4.37 | 3.18 | 3.49 | 0.694 | 1.92 | 1.62 | 2.35 | -0.653 | -0.347 | 2.22 | 2.97 | -0.477 | 4.55 | -0.0319 | 4.21
ATATGTAGGTTAGCTTGGGTCATTCAGACTAGGC | 2.44 | 5.2 | 0.866 | 2.43 | 0.362 | 3.42 | 3.84 | 3.34 | 1.32 | 2.41 | 6.6 | 5.97 | 1.34 | 1.95 | 1.5 | 2.77 | 0.807 | 2.26 | 0.877 | 1.89
CCTAGTTGGTCAGGAGGTCGCACACCGGATATGA | 1.17 | 0.794 | 0.375 | 0.833 | 0.0283 | 1.59 | 1.06 | 1.73 | 0.24 | 1.19 | 0.576 | 1.51 | -0.0553 | -0.0724 | 1.86 | 1.24 | 0.681 | 1.59 | 1.17 | 1.98

Reference: the supplement of paper PMC6555819
